Screening results: PubChem, National Center for Advancing Translational Sciences (NCATS)
A selection: hits, their analogues and other compounds. The true share with any hit is near 18%.
TGFb SMAD3 inh – TGF-b pathway inhibition; 410,000 compounds, 1.2% hits; AID 588855; HepG2 CAGA-GFP TGF-b/SMAD3 reporter, GFP fluorescence, 18 h; TGF-beta stimulated, 500 pg/mL final; Potency, µM (top dose mostly 46.1 µM), inactives show at the top dose activity, negative = inhibition, most hits filed as inhibitors; note: potency is the fitted concentration of half-maximal effect; % is set by controls: 0 for no effect and ±100 for the full control effect; nearly all actives have a fitted effect of over 65% in size
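First, reporter cells (HEPG2 CAGA-GFP) rested 2 h at 37 degrees C. Next, compounds were pinned in and TGF-beta added to 500 pg/mL final. After 18 h, GFP was imaged per cell and summed per well.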
IL-1B inflam inh – inflammasome signaling inhibition, IL-1 beta readout | THP-1 LPS/ATP IL-1B secretion, AlphaLISA, 16 h; stronger effect = lower value | activity change, % at 57.5 µM | 360,000 compounds, 4.7% hits | AID 743279; in the data active = activity change below about -50%; inconclusive = mostly about -30% to -49%; note: % is set by controls: 0 for no effect and ±100 for the full control effect
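Secreted IL-1B measured by AlphaLISA bead assay after 16 h compound exposure of THP-1 cells; compounds (final up to 57.5 uM) added 1 h before LPS (250 ng/mL) and ATP (1.25 mM) stimulation; lower signal means less secretion.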
TDP1 block – inhibitors of human tyrosyl-DNA phosphodiesterase TDP1; 350,000 compounds, 0.28% hits; Potency, µM (titrated, usually from 130 µM), for inactives: at the highest dose activity change, negative = inhibition, most hits filed as inhibitors; Q9NUW8; recombinant TDP1, AlphaScreen DNA substrate cleavage; AID 485290; note: potency is the fitted concentration of half-maximal effect; % is set by controls: 0 for no effect and ±100 for the full control effect; nearly all actives have a fitted effect of over 40% in size
Target sequence (Q9NUW8 whole entry, looked up): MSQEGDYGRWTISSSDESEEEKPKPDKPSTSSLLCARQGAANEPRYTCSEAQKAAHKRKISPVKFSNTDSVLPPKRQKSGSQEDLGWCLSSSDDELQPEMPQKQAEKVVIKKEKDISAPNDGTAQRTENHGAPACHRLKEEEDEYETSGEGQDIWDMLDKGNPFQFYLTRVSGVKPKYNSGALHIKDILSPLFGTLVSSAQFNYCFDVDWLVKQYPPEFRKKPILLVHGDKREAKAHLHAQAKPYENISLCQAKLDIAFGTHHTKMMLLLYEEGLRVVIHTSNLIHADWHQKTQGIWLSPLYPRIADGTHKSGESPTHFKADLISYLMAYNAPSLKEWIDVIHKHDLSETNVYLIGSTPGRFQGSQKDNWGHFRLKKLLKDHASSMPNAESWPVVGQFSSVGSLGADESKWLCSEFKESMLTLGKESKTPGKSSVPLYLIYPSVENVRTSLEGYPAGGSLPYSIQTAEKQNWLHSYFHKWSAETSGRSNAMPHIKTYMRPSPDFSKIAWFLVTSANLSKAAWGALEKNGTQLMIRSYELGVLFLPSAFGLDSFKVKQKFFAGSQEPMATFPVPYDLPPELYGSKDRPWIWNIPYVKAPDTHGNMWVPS
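Steps: enzyme plus compound, 15 min RT; add biotin/phosphotyrosine-FITC oligonucleotide (15 nM final), react 5 min; add donor/acceptor beads (10 ug/ml final), 10 min; read AlphaScreen. Tdp1 at 1 nM final.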
DT40 TDP1 no CPT – qHTS for Inhibitors of human tyrosyl-DNA phosphodiesterase 1 (TDP1): qHTS in cells in absence of CPT; Potency, µM (doses to about 46.2 µM), for inactives: at the highest dose activity change, negative = growth inhibition, usual class: inhibitors; DT40 Tdp1-/- hTDP1 cells, no CPT, ATP luminescence, 48 h; AID 686978, 2013; 420,000 compounds, 15% hits; note: potency is the fitted concentration of half-maximal effect; % is set by controls: 0 for no effect and ±100 for the full control effect; nearly all actives have a fitted effect of over 55% in size
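Seeded 400 DT40-hTDP1 cells/well (vehicle DMSO, no 20 nM CPT); pinned compounds; ≥48 hr at 37 °C; CellTiter-Glo luminescence as viability measure.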
TDP1 cell CPT – DT40-hTDP1 cell growth loss with CPT. chicken DT40 Tdp1-/-;hTDP1 cells + 20 nM CPT, ATP luminescence, 48 h. Potency, µM (top dose mostly 46.2 µM), inactives show at the highest dose activity change, negative = growth inhibition, hits mostly inhibitors. 420,000 compounds, 12% hits; note: potency is the fitted concentration of half-maximal effect; % is set by controls: 0 for no effect and ±100 for the full control effect; nearly all actives have a fitted effect of over 55% in size
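Cell growth measured by CellTiter-Glo luminescence after a minimum 48 h, 37 C compound exposure with 20 nM CPT in Tdp1-knockout DT40 cells stably expressing hTDP1, seeded 400/well; qHTS titration format.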
HepG2 tox – HepG2 cytotoxicity, counter-screen for TGF-b inhibitors; HepG2 CAGA-GFP viability, ATP luminescence, 18 h; Potency, µM (highest dose often 46.1 µM), for the others: top-dose activity change, negative = cytotoxicity, actives largely listed as cytotoxic; 410,000 compounds, 0.76% hits; note: potency is the fitted concentration of half-maximal effect
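HepG2 CAGA-GFP cells (1000/well, DMEM with 1% FBS) received compound, then TGF-beta at 500 pg/mL final, and were incubated 18 hours at 37 degrees C. Viability was read by CellTiter-Glo luminescence. Media-only wells were set as complete cell-killing and DMSO as no toxicity.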
Starred values were filed as active, the others as inactive; ? = inconclusive; nt = not tested or not shown; [ ] = dose if it differs, or a comment. Unless noted, calls come from the whole dose curve; as a rule, active = well fitted curve in the direction sought with a large enough effect; inconclusive = small, poorly fitted or top-dose-only effect, or another doubt; inactive = no such curve, though single readings can be large; an effect the other way counts as inactive or inconclusive.

SMILES | TGFb SMAD3 inh | IL-1B inflam inh | TDP1 block | DT40 TDP1 no CPT | TDP1 cell CPT | HepG2 tox
COc1ccc(C(=O)n2nnc3ccccc32)cc1Br | 1% | -14 | 7% | ? | 16µM* | 2%
Cn1c(SCC(=O)NC2CCCCC2)nnc1C(F)(F)F | -3% | -17 | nt | 5% | 1% | -11%
NNc1ncnc2c1cnn2-c1ccccc1 | ? | 43 | 10% | ? | ? | -32%
Cc1ccc(C(=O)N/C(=C\c2ccccc2F)c2nc(=S)[nH][nH]2)cc1 | -15% | -1 | 6% | ? | 21µM* | -8%
Cc1ccc(CNC(=O)c2cccc(Nc3nc4ccccc4n4nnnc34)c2)cc1 | 28% | nt | 5% | 10µM* | 21µM* | -48%
Nc1cc2ccncc2c2ccccc12 | -1% | ? | -1% | 10µM* | ? | -12%
CCOC(=O)c1ccc(-n2c(=O)[nH]c3ccccc3c2=O)cc1 | -1% | -60* | 3% | -14% | -14% | 4%
CC(=O)c1cccc(NC(=O)C2Cc3c(-c4ccc(Cl)cc4)ccnc3O2)c1 (centres undefined) | -29% | -8 | nt | 10µM* | ? | -31%
C=CCn1c(SCC(=O)NC2(C)CCS(=O)(=O)C2)nc2ccccc21 (centres undefined) | -12% | -19 | 3% | 1% | 0% | 2%
Cc1c(O)ccc2c(-c3ccccc3)cc(=O)oc12 | -12% | 24 | nt | 15µM* | 13µM* | -23%
O=C1N/C(=N/N=C/c2ccc(O)cc2)SC1Cc1ccccc1 (centres undefined) | -5% | 36 | 9% | -11% | -32% | -6%
CCOc1ccccc1C(=O)Nc1nnc(Cc2ccc(OC)c(OC)c2)s1 | -2% | 9 | nt | ? | -30% | -1%
CCOc1ccc(CNC(=O)CN2C(=O)CCn3nc(-c4cn(C)c5ccccc45)cc32)cc1OC | 10% | nt | 5% | -8% | -13% | 6%
CCCCn1cnc2c(SCc3cccc(F)c3)nc(N)nc21 | 12% | -25 | nt | ? | -23% | 7%
OCCC1CN(Cc2nc3ccc(F)cc3[nH]2)CCN1C1CCCC1 (centres undefined) | 4% | 36 | nt | 21% | -3% | 4%
CN(C)c1ccc(-c2nccc(NCc3cccs3)n2)cc1 | nt | nt | nt | 23µM* | 21µM* | nt
O=c1cc[nH]c2cccc(Cc3ccccc3)c12 | 0% | -9 | 0% | 13µM* | ? | -36%
O=C(Nc1nnc(-c2ccc(F)cc2)o1)c1cc(Cl)sc1Cl | ? | 9 | 8% | 21µM* | 26µM* | -28%
Cc1nc(SCC(=O)NC(=O)NC(C)(C)C)nc(C)c1C | 6% | 15 | 4% | -4% | 2% | -1%
CCOc1cc(C2C(C(=O)c3ccco3)=C(O)C(=O)N2CC2CCCO2)ccc1O (centres undefined) | -10% | -11 | -8% | -2% | 15% | 5%
OC[C@@H]1CN(Cc2ccco2)C[C@H](n2cnc3c(N4CCN(c5ccccc5)CC4)ncnc32)O1 | -1% | 9 | nt | 23µM* | 23µM* | -5%
COc1cc(NC(=S)NCCC(c2ccccc2)c2ccccc2)c(OC)cc1Cl | ? | 0 | 3% | 18µM* | 9.2µM* | 0%
CCOc1ccc(/C=C2\SC(=S)NC2=O)cc1OC | 15% | 11 | 0% | ? | ? | -18%
Cc1ccc(/C=C/c2ccc(=O)n(Cc3ccccc3Cl)n2)cc1 | ? | ? | nt | 26µM* | 16µM* | -53%
N#Cc1ccc(Cl)cc1NC(=O)CNCc1cccs1 | 6% | 33 | nt | 2% | 9% | -6%
SMILES | TGFb SMAD3 inh | IL-1B inflam inh | TDP1 block | DT40 TDP1 no CPT | TDP1 cell CPT | HepG2 tox
C#CC[N+]1(CC#Cc2ccc(C)cc2)CCCCC1 | 0% | 15 | 3% | 3.3µM* | 2.3µM* | 3%
Cc1csc(NC(=O)CCC(=O)N(CC(=O)NC2CCCCC2)c2ccccc2)n1 | -11% | -8 | 1% | -29% | -13% | 1%
CCc1ccc2[nH]cc(C(=O)OCCOC)c(=O)c2c1 | 3% | 8 | -1% | 23µM* | ? | -11%
COc1ccc(N(Cc2cc3ccccc3[nH]c2=O)S(=O)(=O)c2ccc(OC)cc2)cc1 | -14% | ? | 2% | ? | ? | -29%
CCn1cc(C(=O)NCc2ccc3c(c2)OCO3)c(=O)c2cc(F)c(N3CCN(C(=O)c4ccco4)CC3)cc21 | 0% | -59* | 3% | 10µM* | 12µM* | 10%
COc1ccccc1NC(=O)C1CC(C(C)C)OC1=O (centres undefined) | -3% | 18 | nt | 2% | 11% | 8%
CCCn1nc(C(=O)Nc2cccc(S(=O)(=O)N3CCOCC3)c2)c2ccccc2c1=O | 4% | ? | nt | 26µM* | ? | -17%
Cc1cc(NC(=O)c2ccc(S(=O)(=O)N3CCOCC3)cc2)nc2c1c(=O)oc1ccccc12 | nt | nt | 2% | nt | nt | nt
O=C(Nc1ccccc1)c1ccc(-c2ccccc2Cl)o1 | -22% | -17 | -8% | 18µM* | 21µM* | -13%
Cc1nc2ccccc2c(=O)n1NC(=O)c1c(O)c2c(n(CC(C)C)c1=O)CCCC2 | ? | -2 | 11%[56.1 µM] | 21µM* | ? | -19%
C=CCn1c2ccccc2c(=O)c2cc(C#CC3(O)CCCCC3)ccc21 | 16% | -57* | nt | 18µM* | 16µM* | -3%
